High-throughput results deposited in PubChem by Sanford-Burnham Center for Chemical Genomics.
The sample as a whole holds a higher share of hits than the screen did.
ER stress surv = ER stress cell death inhibition | 0.33% of 48,000 active | relative survival (cellular ATP), % at 15 µg/mL (by protocol) | AID 1010 | CSM14.1 thapsigargin ER stress survival, ATP luminescence;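 active = survival measured by cellular ATP above 50% at 15 µg/ml in the first screen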;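 also: cell death triggered by about 15 µM thapsigargin; ATP read 24 h after thapsigargin was added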
Of the large screens only hits and unclear results are named; the others gave an inactive call.

COc1ccc(CCN=CC2=C(O)CC(C)(C)CC2=O)cc1OC	none
Cc1ccccc1N(CC(=O)Nc1ccc(Cl)c(Cl)c1)S(C)(=O)=O	none
COc1ccc(C2C3=C(CC(c4ccccc4)CC3=O)Nc3ccccc3N2C(=O)C(C)C)cc1OC (stereo not given)	none
CCc1ccccc1NC(=O)C(F)(Cl)C(F)(F)F (stereo not given)	none
Cc1ccc(N2C(=O)NC(=O)/C(=C\c3cc(Cl)c(O)c(Cl)c3)C2=O)cc1	none
COc1ccc(CCNC(=O)/C(=C/c2ccc(Cl)cc2)NC(=O)c2ccc(C)cc2)cc1OC	none
CC1(C)CC(=O)C2=C(C1)OC(c1ccccc1)=CC2c1ccccc1 (stereo not given)	none
COc1cccc(OC)c1C(=O)N(C)CC(OC)OC	none
CN(C)c1ccc(/C=C/C(=O)c2ccc(Br)cc2)o1	ER stress surv 56.0
Cc1ccc(-n2nc3cc(C)c(NC(=O)c4cccc(Cl)c4)cc3n2)cc1	none
CCc1c(O)nc(SCC(=O)N2CCOCC2)n(-c2ccccc2C)c1=O	none
O=C1CC(c2ccc3c(c2)OCO3)CC2=C1C(c1cc3c(cc1Br)OCO3)Nc1ccccc1N2 (stereo not given)	none
Cc1ccccc1OCC(=O)Nc1cccc(I)c1	none
COC(=O)CN(c1ccc(OC)cc1)S(=O)(=O)c1ccc(NC(C)=O)cc1	none
COc1ccc(OC)c(CN2CCN(C(=O)c3ccc(-c4ccccc4)cc3)CC2)c1	ER stress surv 104.1
Cc1cccc(OCC(=O)N/N=C/c2cccc(OC(=O)c3cccc(F)c3)c2)c1	none
CCN(CC)c1ccc(/C=C/C(=O)C23CC4CC(CC(C4)C2)C3)cc1	none
O=C1CC(c2ccc(Cl)cc2)CC2=C1C(c1cc3c(cc1[N+](=O)[O-])OCO3)Nc1ccccc1N2 (stereo not given)	ER stress surv 83.8
O=C(NCc1ccncc1)C(=O)Nc1nccs1	none
O=C1S/C(=C\c2ccc(-c3ccc([N+](=O)[O-])cc3)o2)C(=O)N1c1ccccc1	none
CCOc1cc(/C=C2\SC(=S)NC2=O)ccc1OCc1ccccc1	none
CCC(=O)N1c2ccccc2NC2=C(C(=O)CC(C)(C)C2)C1c1ccc(C#N)cc1 (stereo not given)	none
CC1=NN(c2ccc(C)c(C)c2)C(=O)/C1=C\c1ccc(N(C)C)cc1	none
O=C1CC(c2ccccc2)CC2=C1C(c1cccnc1)N(C(=O)c1ccccc1)c1ccccc1N2 (stereo not given)	ER stress surv 78.9
O=C(Nc1ccccc1C(F)(F)F)c1ccc(OC2CSC2)cc1	none
